Screening data: PubChem, several laboratories
GRK2 inh – blocks RNA aptamer binding to human GRK2 | inhibition of aptamer binding, % at 10 µM | P25098 | bead flow cytometry, FAM-aptamer displacement from GRK2 | 330,000 tested, 0.59% active;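 active means inhibition of aptamer binding above 40%, roughly 3 SD of noise, on plates passing a quality check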;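 further: median bead fluorescence of bound FAM aptamer so fluorescent compounds give negative values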
PKD1 kinase inh – blocks activity of human protein kinase D1 | AID 797 | 200,000 tested, 0.056% active | Q15139 | PKD1 kinase fluorescence polarization assay | inhibition, % (no concentration beside the values)
LANA-H2B inh – blocks KSHV LANA binding to histone H2A/H2B. Q9QR71. cell-free LANA-H2A/H2B peptide, fluorescence polarization. inhibition, % (no concentration beside the values). 320,000 tested, 0.6% active. AID 2629; in the data active means inhibition mostly above about 10%, no sharp cut-off; inactive means mostly below about 6.7%
Pemphigus Ab inh – blocks pemphigus antibody binding to human desmoglein-3. 310,000 tested, 0.48% active. P32926. binding (percent of control), % at 10 µM. DSG3-coupled beads, scFv-anti-DSG3-GFP binding, flow cytometry; active compounds read low. AID 588358;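 active means binding more than 3 SD below its plate's average and above zero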;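 further: hits lower antibody fragment binding to DSG3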
Target sequence (P32926 whole entry, looked up, the tested form may be a part): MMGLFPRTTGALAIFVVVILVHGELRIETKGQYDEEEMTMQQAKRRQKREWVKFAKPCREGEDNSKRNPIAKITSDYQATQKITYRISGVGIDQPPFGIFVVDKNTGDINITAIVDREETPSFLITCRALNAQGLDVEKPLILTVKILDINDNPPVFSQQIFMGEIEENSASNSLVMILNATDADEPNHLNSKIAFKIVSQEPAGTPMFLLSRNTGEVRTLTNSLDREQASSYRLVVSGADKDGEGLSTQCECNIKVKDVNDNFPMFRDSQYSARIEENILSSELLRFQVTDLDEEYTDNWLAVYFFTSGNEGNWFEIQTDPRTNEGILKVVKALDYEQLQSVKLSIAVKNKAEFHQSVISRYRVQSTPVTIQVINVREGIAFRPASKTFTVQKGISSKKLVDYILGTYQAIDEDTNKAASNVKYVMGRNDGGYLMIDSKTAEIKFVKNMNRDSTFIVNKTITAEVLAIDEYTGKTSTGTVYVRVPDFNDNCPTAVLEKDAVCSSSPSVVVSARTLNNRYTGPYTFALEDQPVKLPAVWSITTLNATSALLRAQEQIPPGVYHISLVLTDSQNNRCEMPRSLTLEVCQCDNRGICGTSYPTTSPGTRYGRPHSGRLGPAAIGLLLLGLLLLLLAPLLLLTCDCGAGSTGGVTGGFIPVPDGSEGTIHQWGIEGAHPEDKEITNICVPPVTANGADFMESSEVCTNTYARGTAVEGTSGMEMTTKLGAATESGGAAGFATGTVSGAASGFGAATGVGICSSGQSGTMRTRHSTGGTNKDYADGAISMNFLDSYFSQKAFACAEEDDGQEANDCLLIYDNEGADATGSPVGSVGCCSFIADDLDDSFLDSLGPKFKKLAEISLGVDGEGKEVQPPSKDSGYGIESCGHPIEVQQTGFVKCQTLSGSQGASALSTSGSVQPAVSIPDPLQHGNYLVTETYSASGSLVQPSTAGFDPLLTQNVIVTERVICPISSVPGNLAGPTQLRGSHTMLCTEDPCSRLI
VLA-4 inh – inhibition in a human VLA-4 binding assay | P13612 | VLA-4 expressing cells, ligand binding flow cytometry | inhibition, % (about 7 µM as worked out from the volumes in the protocol) | 330,000 tested, 0.2% active
HDAC3 inh – inhibitors of human histone deacetylase 3. O15379. inhibition, % at 8.3 µM. 320,000 tested, 0.15% active. AID 2718. recombinant HDAC3, fluorogenic peptide/trypsin coupled, fluorescence; in the data active means inhibition above about 26%, passing the limit was not always enough
GRK2 inh confirm – human GRK2 inhibition confirmation, cherry pick 1. shares compounds with GRK2 inh. bead-bound GRK2, FAM-aptamer displacement, flow cytometry. aptamer displacement, % at 10 µM. 2,000 tested, 4% active;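 active means aptamer displacement above 40%, near three times the noise of non-fluorescent compounds, on plates passing quality checks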;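 further: negative values mostly reflect intrinsic compound fluorescence rather than true enhancement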
Aptamer quench SP – counter-screen for GRK2 aptamer inhibitors: fluorescent aptamer quenchers | 2,000 tested, under 10 active | fluorescence response (% of DMSO), % at 10 µM | Carboxyfluorescein RNA aptamer on beads, flow cytometry quenching; active compounds read low | shares compounds with GRK2 inh | AID 504580;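 active means compounds that quench the bead-bound fluorescent RNA probe, cutting fluorescence to under half of the solvent control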;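 further: counterscreen run without GRK2 so only probe quenching by compound is measured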
GRK2 CP2 – confirmation of human GRK2 inhibitors binding RNA aptamer site | AID 504782 | inhibition of aptamer binding, % at 10 µM | 360 tested, under 10 active | bead-bound GRK2, FAM-aptamer displacement, flow cytometry | shares compounds with GRK2 inh;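 active means inhibition of aptamer binding above 40%, about triple the noise seen with nonglowing compounds, on plates passing quality control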;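 further: negative values mostly come from compounds that fluoresce themselves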
FAM quench CP2 – quenches fluorescent RNA aptamer, GRK2 hit artifact; shares compounds with GRK2 inh; carboxyfluorescein RNA aptamer beads, flow cytometry quenching; active compounds read low; fluorescence response vs DMSO, % at 10 µM; 360 tested, under 10 active;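 active means response vs DMSO under 50%, meaning signal dropped by over half, treated as fluorescence quencher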;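 further: labelled aptamer on streptavidin beads without GRK2 as a quench counter-screen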
Of the large screens only hits and unclear results are named; the others gave an inactive call (follow-up assays come after a bar, where shown). Hits are enriched below; roughly 1.8% of the tested compounds scored in any of these assays. Unless noted, no stated cut-off is given here; in the data, active means inhibition above about 50%; inactive means the rest.

Cc1cc(NC(=O)CSc2nc3cc(Cl)ccc3o2)no1	none (no result: PKD1 kinase inh)
O=Cc1c(N2CCC3(CC2)OCCO3)nc2ccccn2c1=O	none (no result: PKD1 kinase inh)
O=C(Nc1nccs1)c1ccc(-c2ccc(F)c(Cl)c2)o1	none (no result: PKD1 kinase inh)
Cc1ccc([N+](=O)[O-])cc1S(=O)(=O)NCC1COc2ccccc2O1 (stereo unspecified)	GRK2 inh 54, Pemphigus Ab inh inconclusive (no result: PKD1 kinase inh) | GRK2 inh confirm inactive | Aptamer quench SP inactive
Cn1c(=O)n(CCc2ccccc2)c2ccccc21	GRK2 inh 51 (no result: PKD1 kinase inh) | GRK2 inh confirm inactive | Aptamer quench SP inactive
Cc1onc(-c2ccccc2)c1C(=O)n1cc(Br)cn1	GRK2 inh 69, HDAC3 inh inconclusive (no result: Pemphigus Ab inh) | GRK2 inh confirm inactive | Aptamer quench SP inactive
CCCCNc1c(-c2ccc(OC)c(Sc3ccc(OC)cc3)c2)nc2cnccn12	none (no result: PKD1 kinase inh)
COc1cc(/C=C/C(=O)NCC2CCCCC2)cc(OC)c1OC	GRK2 inh 63 (no result: PKD1 kinase inh) | GRK2 inh confirm inactive | Aptamer quench SP inactive
